# Assay results published in the supplement of paper PMC8728848.
# About 410 targets per protein were measured; listed, in parts, are those with the strongest signals and a random draw of the rest.
# Experiments:
# Assay in all cases: glycan array binding signal (z-score within array); higher = stronger binding
# Settings in all cases: glycan notation: IUPAC condensed, linker removed
# Glc(a1-4)Glc = target: Glc(a1-4)Glc
# Method in brief: (§1)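 The binding signal is a Z-score computed within each array and averaged over linkers. Arrays of the same protein sequence at different concentrations or buffers were also averaged together. Data originate from 3228 arrays in the Consortium for Functional Glycomics database, kept only where the protein sequence was available.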
# [1] = target: Glc(a1-4)Glc(a1-4)Glc(a1-4)Glc
# Method in brief: as §1
# GlcA(b1-3)GlcNAc = target: GlcA(b1-3)GlcNAc
# Method in brief: as §1
# [2] = target: GlcNAc(a1-3)Gal(b1-4)GlcNAc
# Method in brief: as §1
# [3] = target: GlcNAc(b1-2)[GlcNAc(b1-6)]Man(a1-6)[GlcNAc(b1-2)Man(a1-3)]Man(b1-4)GlcNAc(b1-4)[Fuc(a1-6)]GlcNAc
# Method in brief: as §1
# [4] = target: GlcNAc(b1-2)[GlcNAc(b1-6)]Man(a1-6)[GlcNAc(b1-4)][GlcNAc(b1-2)Man(a1-3)]Man(b1-4)GlcNAc(b1-4)GlcNAc
# Method in brief: as §1
# GlcNAc(b1-3)Gal = target: GlcNAc(b1-3)Gal
# Method in brief: as §1
# [5] = target: GlcNAc(b1-3)[GlcNAc(b1-6)]GalNAc
# Method in brief: as §1
# [6] = target: GlcNAc(b1-4)GlcNAc(b1-4)GlcNAc
# Method in brief: as §1
# [7] = target: GlcNAc(b1-4)GlcNAc(b1-4)GlcNAc(b1-4)GlcNAc(b1-4)GlcNAc
# Method in brief: as §1
# [8] = target: GlcNAc(b1-6)Gal(b1-4)GlcNAc
# Method in brief: as §1
# GlcNAc(b1-6)GalNAc = target: GlcNAc(b1-6)GalNAc
# Method in brief: as §1
# MurNAc(b1-4)GlcNAc = target: MurNAc(b1-4)GlcNAc
# Method in brief: as §1
# [9] = target: Neu5Ac(a2-3)Gal(b1-3)GlcNAc(b1-2)Man(a1-3)[Neu5Ac(a2-3)Gal(b1-3)GlcNAc(b1-2)Man(a1-6)]Man(b1-4)GlcNAc(b1-4)GlcNAc
# Method in brief: as §1
# [10] = target: Neu5Ac(a2-3)Gal(b1-3)GlcNAc6S
# Method in brief: as §1
# [11] = target: Neu5Ac(a2-3)Gal(b1-3)]Neu5Ac(a2-3)Gal(b1-4)]GlcNAc
# Method in brief: as §1
# [12] = target: Neu5Ac(a2-3)Gal(b1-4)[Fuc(a1-3)]GlcNAc(b1-3)Gal(b1-4)GlcNAc
# Method in brief: as §1
# [13] = target: Neu5Ac(a2-3)Gal(b1-4)[Fuc(a1-3)]GlcNAc(b1-6)[Gal(b1-3)]GalNAc
# Method in brief: as §1
# [14] = target: Neu5Ac(a2-3)Gal(b1-4)[Fuc(a1-3)]GlcNAc(b1-6)[Neu5Ac(a2-3)Gal(b1-3)]GalNAc
# Method in brief: as §1
# [15] = target: Neu5Ac(a2-6)Gal(b1-4)GlcNAc(b1-2)[Neu5Ac(a2-6)Gal(b1-4)GlcNAc(b1-4)]Man(a1-3)[GlcNAc(b1-4)][Neu5Ac(a2-6)Gal(b1-4)GlcNAc(b1-2)[Neu5Ac(a2-6)Gal(b1-4)GlcNAc(b1-6)]Man(a1-6)]Man(b1-4)GlcNAc(b1-4)GlcNAc
# Method in brief: as §1
# [16] = target: Neu5Ac(a2-6)Gal(b1-4)GlcNAc(b1-2)[Neu5Ac(a2-6)Gal(b1-4)GlcNAc(b1-6)]Man(a1-6)[Neu5Ac(a2-6)Gal(b1-4)GlcNAc(b1-2)Man(a1-3)][GlcNAc(b1-4)]Man(b1-4)GlcNAc(b1-4)GlcNAc
# Method in brief: as §1
# Neu5Ac(b2-6)GalNAc = target: Neu5Ac(b2-6)GalNAc
# Method in brief: as §1
# [17] = target: Neu5Gc(a2-3)Gal(b1-3)GlcNAc
# Method in brief: as §1
# [18] = target: Neu5Gc(a2-8)Neu5Ac(a2-3)Gal(b1-4)GlcNAc
# Method in brief: as §1
binder,measurement,setting,value
Pbx1 (Cryptococcus neoformans) (protein) ATTKCLVSGDQDSINNALALGGEGTTVTLCPGSVHRLNSSIIFTAPSQTLTTLGNPKDRNRAMLVVDGEDLACAIRADCKQCSHAMIRSLVIDGNRPQLLRIPKGDALIEVGNAESQTVRDCKLYEPRGWSALHFREGDERQCRFGHIVDNEIGPCGEEWDDEYDSMDETKPLWGNPRADGISLACKDSIVERNVVYDATDGAIVLFGSAGSTVKNNHVYARTRVILGGINLVDYEPWDGDYTNVKVHHNHLYALGRYFKVGIVIGPASWSDDTESVVHSASVTDNEFSGGYWGYGIVVASAKNFEVLRNKVIWDGEQGVARFSGVPGSRCPKAPENGKPTAFLINRGSAKGIFQDDFVNGEVQHIICLNPDQDPPYKPWRFRDSPEAIAAKQAENPTANSAFDSRIAEALVSYQMSLLNSMDAMTQKVEHLTNPIVDDALPFVHEHERAEADKKARQEASRKEKESGNKDVDMLNVKVEELEKSGRRLKKALDGLKSDFEGLSGRLKKSADENKPIIETIFVTSQNLLLGATSQQN,glycan array binding signal (z-score),Glc(a1-4)Glc,0.352
same,glycan array binding signal (z-score),[1],-0.56
same,glycan array binding signal (z-score),GlcA(b1-3)GlcNAc,0.759
same,glycan array binding signal (z-score),[2],0.052
same,glycan array binding signal (z-score),[3],-0.137
same,glycan array binding signal (z-score),[4],-0.848
same,glycan array binding signal (z-score),GlcNAc(b1-3)Gal,-0.639
same,glycan array binding signal (z-score),[5],-0.235
same,glycan array binding signal (z-score),[6],-0.565
same,glycan array binding signal (z-score),[7],-0.631
same,glycan array binding signal (z-score),[8],-0.045
same,glycan array binding signal (z-score),GlcNAc(b1-6)GalNAc,-0.262
same,glycan array binding signal (z-score),MurNAc(b1-4)GlcNAc,5.14
same,glycan array binding signal (z-score),[9],0.345
same,glycan array binding signal (z-score),[10],-0.618
same,glycan array binding signal (z-score),[11],-1.05
same,glycan array binding signal (z-score),[12],0.071
same,glycan array binding signal (z-score),[13],3.7
same,glycan array binding signal (z-score),[14],0.371
same,glycan array binding signal (z-score),[15],2.36
same,glycan array binding signal (z-score),[16],-0.36
same,glycan array binding signal (z-score),Neu5Ac(b2-6)GalNAc,-0.769
same,glycan array binding signal (z-score),[17],-0.531
same,glycan array binding signal (z-score),[18],-0.771
